Holding throughout (assay): NCI-60 one-dose screen, 48 h (100 = growth as untreated, 0 = no growth, -100 = all killed)
Settings in all cases: 10 µM

Assay [1] deals with T-47D breast.
The test system of assay [2] is BT-549 breast.
Assay [3] relates to MDA-MB-435 melanoma.
In assay [4] the test system is SW-620 colon.
Assay [5] has as its system MCF7 breast.
Assay [6] concerns HCT-116 colon.
Assay [7] has as its system HCC-2998 colon.
For assay [8], the system named is KM12 colon.

The source of these data is PubChem BioAssay (NCI).

About 83,000 compounds went through this panel and 20% of them were active in at least one assay; those are over-represented in the sample as a whole.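 A percent growth of 40 corresponds to 60% growth inhibition; 0 means no net growth; -100 means all cells died. Active threshold: below 10.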 Values without a mark were called inactive. Activity calls are given as the source filed them.

`Cc1cc(O)c(C2=NN(c3ccc(S(N)(=O)=O)cc3)C(c3ccc(N(C)C)cc3)C2)c(C)c1Cl` (stereo not given): the growth is 37% in assay [1]; 95.7% in assay [2]; 69.3% in assay [3]; 72.2% in assay [4]; 37.2% in assay [5]; 41.1% in assay [6]. Also, the growth in assay [7] was 94.1%; in assay [8], 62.4%.
With `O=NN(CCCl)C(=O)NCc1ccc(-c2ccc(CNC(=O)N(CCCl)N=O)cc2)cc1`, the growth in assay [1] is 101%; in assay [2], 86.6%; in assay [3], 91.3%; in assay [4], 89.5%; in assay [5], 96.1%; in assay [6], 89.2%. Besides, the growth in assay [7] was 101%; in assay [8], 98.9%.
On to `COc1ccc(C2C=C(c3ccc(Cl)c(Cl)c3)N=C3SC(C)=CN32)cc1OC` (stereo not given), for which the growth in assay [1] was 64%; in assay [2], 89.1%; in assay [3], 69.4%; in assay [4] it was 85.7%; in assay [5], 72.8%; in assay [6], 48.8%. Besides, the growth in assay [7] was 77.8%; in assay [8], 57%.
As for `CCOC(=O)C(=O)Cc1cccnn1`, the growth in assay [1] is 122%; in assay [2] it was 101%; in assay [3], 111%; in assay [4] it was 109%; in assay [5], 95.3%; in assay [6] it was 102%. The growth in assay [7] is 112%; in assay [8], 108%.
Consider `COC(=O)[C@]12CC[C@@H](C)[C@H](C)[C@@H]1C1=CC[C@@H]3[C@@]4(C)C/C(=N\O)[C@H](O)[C@@]5(C)COC(=C45)C[C@@]3(C)[C@]1(C)CC2`, for which the growth was -84.6% (active) in assay [1]; -79.8% (active) in assay [2]; -84% (active) in assay [3]; -64.5% (active) in assay [4]; -71.1% (active) in assay [5]; -84.8% (active) in assay [6]. For the same compound, the growth in assay [7] was -89.4% (active); in assay [8], -80.9% (active).
`O=C(NNC(=O)c1ccncc1)Nc1ccc([N+](=O)[O-])cc1`: the growth is 90.8% in assay [1]; 121% in assay [2]; 94.1% in assay [3]; 100% in assay [4]; 109% in assay [5]; 110% in assay [6]. The growth is 106% in assay [7] and 104% in assay [8].
As for `C[C@]12CC[C@H]3[C@@H](CCC4=CC(=O)CC[C@@]43C)[C@@H]1CC[C@@H]2c1csc(N)n1`, the growth was 24.8% in assay [1]; 34.2% in assay [2]; 55.5% in assay [3]; 56.9% in assay [4]; 26% in assay [5]; 32.7% in assay [6]. The values for the growth in assay [7] and in assay [8] were 45.8% and 50.8%, respectively.
Turning to `CCOC(=O)c1cc2c(n1Cc1cccc(OC)c1)-c1oncc1CC2`, the growth was 38.9% in assay [1]; 28.3% in assay [2]; -23.5% (active) in assay [3]; 23% in assay [4]; 14.1% in assay [5]; 14.9% in assay [6]. Besides, the growth in assay [7] was 58.6%; in assay [8] it was 32.5%.
Regarding `COc1cc2c3c(cccc3c1)C(=O)N(CCN1CCCC1)C2=O`, the growth in assay [1] is 25.3%; in assay [2], 49.4%; in assay [3], 14.4%; in assay [4], 9.75% (active); in assay [5] it was 3.07% (active); in assay [6] it was 6.66% (active). Also, the growth is 44.4% in assay [7] and 21.3% in assay [8].
On to `O=C1/C(=C/c2ccc(O)cc2)CSc2ccc(Cl)cc21`, for which the growth in assay [1] was 64.8%; in assay [2], 81.9%; in assay [3], 71.1%; in assay [4] it was 27.9%; in assay [5], 20.5%; in assay [6] it was 31.2%. Besides, the growth in assay [7] was 94.4%; in assay [8] it was 35.1%.
Take `Cc1ccc2nc(-c3ccc(OCC(=O)N=Nc4c(O)[nH]c5ccccc45)cc3)[nH]c2c1`: the growth was 38.4% in assay [1]; 109% in assay [2]; 64.3% in assay [3]; 6.51% (active) in assay [4]; -24.7% (active) in assay [5]; -20.5% (active) in assay [6]. The figures for the growth in assay [7] and in assay [8] were 59.7% and 1.59% (active), respectively.
As to `Cc1nc2ccc(-n3c(-c4ccc(Cl)cc4)nc4ccccc4c3=O)cc2n1Cc1ccccc1`, the growth was 78.8% in assay [1]; 83.3% in assay [2]; 97.2% in assay [3]; 93.7% in assay [4]; 85% in assay [5]; 93% in assay [6]. Besides, the growth was 107% in assay [7] and 97.8% in assay [8].
For `Nc1ccccc1NC(=O)CCCCCCC(=O)Nc1ccc2c(c1)/C(=C/c1ccc[nH]1)C(=O)N2`, the growth in assay [1] was 37.9%; in assay [2], 22%; in assay [3], 37.8%; in assay [4], 47.4%; in assay [5] it was 15.9%; in assay [6], 17%. Also, the growth in assay [7] was 70.2%; in assay [8], 13.7%.
Turning to `COc1cc(-c2cc(-c3ccc(C)cc3)nc3nc(N)[nH]c(=O)c23)ccc1Oc1ccnc2cc(Cl)ccc12`, the growth in assay [1] was 69.6%; in assay [2] it was 112%; in assay [3] it was 85.3%; in assay [4], 98.2%; in assay [5] it was 51.2%; in assay [6] it was 88.8%. Further, the values for the growth in assay [7] and in assay [8] were 79.5% and 67%, respectively.
For the compound `O=C(CSc1nnc(-c2ccc(Cl)cc2)o1)c1ccccc1`, the growth is 93% in assay [1]; 98.3% in assay [2]; 109% in assay [3]; 107% in assay [4]; 102% in assay [5]; 92.2% in assay [6]. Moreover, the growth in assay [7] is 87.5%; in assay [8] it was 96.3%.
With `O=C(CCc1ccccc1)N1CCN(C(=O)CCc2ccccc2)CC1`, the growth in assay [1] was 108%; in assay [2], 105%; in assay [3] it was 106%; in assay [4], 109%; in assay [5], 95.7%; in assay [6] it was 99.6%. Besides, the growth in assay [7] is 109%; in assay [8], 111%.
Take `O=C1CC[C@@H](C(=O)N[C@H]2CSSC[C@@H](C(=O)N/C=C/c3ccc(O)cc3)NC(=O)[C@H](Cc3ccccc3)NC(=O)[C@@H]3CCCN3C(=O)[C@@H]3CCCN3C2=O)N1`: the growth in assay [1] was 78.3%; in assay [2], 120%; in assay [3] it was 104%; in assay [4] it was 97.2%; in assay [5], 96.8%; in assay [6], 99.7%. Moreover, the growth in assay [7] is 98.9%; in assay [8], 97.9%.
Consider `COc1ccc(C(=O)c2sc3nc(-c4cccs4)ccc3c2N)cc1OC`, for which the growth in assay [1] is 25.3%; in assay [2], 48.9%; in assay [3] it was 5.62% (active); in assay [4], 45.4%; in assay [5], 24.7%; in assay [6], 43.3%. For the same compound, the growth in assay [7] was 82%; in assay [8] it was 38.1%.
For `COc1cc(-c2nc3ccc(C)cc3[nH]2)ccc1OCc1nnc(-c2ccc(CC(C)C)cc2)o1`, the growth in assay [1] was 77.2%; in assay [2], 101%; in assay [3], 99.6%; in assay [4] it was 106%; in assay [5], 79.8%; in assay [6] it was 97.1%. In addition, the values for the growth in assay [7] and in assay [8] were 115% and 97.5%, respectively.
`CCCCn1c(=O)[nH]c2c(c1=O)C(c1ccc(Cl)cc1)c1c([nH]c(=O)n(CCCC)c1=O)N2`: the growth in assay [1] was 73.3%; in assay [2], 100%; in assay [3], 103%; in assay [4] it was 101%; in assay [5], 88.2%; in assay [6], 96.6%. Further, the results for the growth in assay [7] and in assay [8] were 103% and 102%, respectively.
For the compound `CS(=O)(=O)Nc1ccc(Nc2c3ccccc3nc3cc(Cl)ccc23)cc1`, the growth was 26.9% in assay [1]; 52.4% in assay [2]; 54.1% in assay [3]; 30.4% in assay [4]; 18.6% in assay [5]; 16.5% in assay [6]. Moreover, the growth in assay [7] is 42.6%; in assay [8], 48.2%.
Turning to `COc1cc(-c2c(C#N)c(N)n3c(nc4ccccc43)c2C#N)cc(Br)c1OC`, the growth in assay [1] is 65.8%; in assay [2], 65.1%; in assay [3], 62.8%; in assay [4] it was 41.4%; in assay [5], 24.6%; in assay [6], 18.8%. The growth in assay [7] is 89.5%; in assay [8], 21.1%.
As to `O=[N+]([O-])c1cc2ncccc2c2ncccc12`, the growth in assay [1] is 74.6%; in assay [2] it was 89.6%; in assay [3] it was 61.9%; in assay [4], 85.4%; in assay [5], 60.6%; in assay [6] it was 53.5%. Besides, the growth in assay [7] is 108%; in assay [8], 96.3%.
With `NC(=O)C1CCCN(Cc2c[nH]c3ccccc23)C1` (stereo not given), the growth is 92.8% in assay [1]; 105% in assay [2]; 108% in assay [3]; 99.5% in assay [4]; 101% in assay [5]; 103% in assay [6]. The figures for the growth in assay [7] and in assay [8] were 100% and 102%, respectively.
With `O=C(O)CCCN1C(=O)NC2(C1=O)c1ccccc1-c1ccccc12`, the growth in assay [1] is 89.4%; in assay [2], 96.7%; in assay [3] it was 103%; in assay [4] it was 104%; in assay [5] it was 97.3%; in assay [6] it was 95.6%. The growth in assay [7] was 101%; in assay [8], 102%.
